Where “and” joins values, the source holds several entries; their conditions need not be identical. Equal entries are not always repeated. Out of some 220,000 compounds screened, about 800 (0.36%) were called active. Rule as the data show it: active = activation above about 33% (passing the limit was not always enough); inactive = the rest. The full list was thinned out, with actives kept by preference.

Sequence of Neuropeptide Y receptor type 1 (Homo sapiens) (P25929 whole entry, looked up): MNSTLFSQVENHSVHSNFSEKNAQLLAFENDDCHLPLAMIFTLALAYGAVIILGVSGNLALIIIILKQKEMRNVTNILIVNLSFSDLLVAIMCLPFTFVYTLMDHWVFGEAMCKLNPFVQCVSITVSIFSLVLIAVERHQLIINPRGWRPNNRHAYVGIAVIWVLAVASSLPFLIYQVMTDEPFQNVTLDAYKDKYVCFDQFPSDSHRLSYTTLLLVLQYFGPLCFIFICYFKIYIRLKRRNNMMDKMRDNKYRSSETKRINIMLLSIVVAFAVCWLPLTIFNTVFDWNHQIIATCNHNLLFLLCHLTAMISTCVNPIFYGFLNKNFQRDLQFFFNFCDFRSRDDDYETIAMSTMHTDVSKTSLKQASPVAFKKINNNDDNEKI

The experiment has as its target Neuropeptide Y receptor type 1 (Homo sapiens) (UniProt P25929). Briefly: NPY-Y1 receptor potentiators or agonists, primary screen, cell-based (AID 1304).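 Also: cells stimulated with NPY at EC10 then isoproterenol at EC100; 0% = low agonist plus stimulus and 100% = saturating agonist plus stimulus.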 To be noted: NPY-Y1 expressing cells, potentiator/agonist activation; at 3.6 µM; stronger effect = higher value.
Turning to `CSc1nc(-c2ccco2)nn1C(=O)CCc1ccccc1`, the activation was -13.4% (inactive).

`O=C(CN1C(=O)CC(c2ccccc2)S(=O)(=O)c2ccccc21)NC1CCCC1` (stereo unspecified): the activation was -1.33% (inactive).

For `CCOC(=O)c1ccc(NC(=O)C2CC(=O)Nc3nc4ccccc4n32)cc1` (stereo unspecified), the activation is 2.63% (inactive).

Take `CC(C)(C)N(Cc1ccccc1)C(=O)COC(=O)CCc1c[nH]c2ccccc12`: the activation was -4.21% (inactive).

Regarding `CC1=NNC(=O)C1CCC(=O)N/N=C\c1cccc(Cl)c1` (stereo unspecified), the activation is 4.52% (inactive).

In the case of `CO/N=C/c1cn(-c2ccc(Cl)cc2)nn1`, the activation is -2.97% (inactive).

As to `O=C(NC1CCN(Cc2ccccc2)CC1)c1ccc(Oc2cc(Cl)cc(Cl)c2)o1`, the activation was 2.83% (inactive).

For the compound `C#CCOCCOCCOCCNc1nc(N2CCN(C(=O)[C@H](CCCCN)n3cc([C@@H](N)C(C)CC)nn3)CC2)nc(N2CCN(C(=O)[C@H](Cc3ccc(O)cc3)n3cc([C@@H](N)C(C)CC)nn3)CC2)n1` (stereo partly specified), the activation is 111% (active).

`CCOc1ncccc1C(=O)N(C)CC(=O)Nc1ccc(F)cc1`: the activation is -13.4% (inactive).

Turning to `Cc1nnsc1C(=O)N/N=C/c1ccccc1Cl`, the activation was -6.23% (inactive).

In the case of `O=C(c1cccs1)N1CCN(C(=O)N2CCOCC2)CC1`, the activation is 112% (active).

In the case of `O=C(NCCCN1CCN(Cc2ccccc2)CC1)C1CCN(S(=O)(=O)N2CCCC2)CC1`, the activation was -28.8% (inactive).

Take `CCOc1ccc(C(=O)NC(=S)Nc2ccc(NC(=O)C(C)C)cc2)cc1[N+](=O)[O-]`: the activation is -12.8% (inactive).

Take `Cc1ccccc1OCC(O)CN1CCN(c2ccccn2)CC1` (stereo unspecified): the activation is 29.6% (inactive).

Consider `Cc1nccn1CCC1CCCCN1C(=O)CCc1nnc(-c2ccsc2)o1` (stereo unspecified), for which the activation is 5.94% (inactive).

For `CCOC(=O)/C(N=Nc1cc(C(=O)O)cc(C(=O)O)c1)=C(\O)CCl`, the activation is -8% (inactive).

Take `CC(=O)c1sc(NC(=O)c2ccc(C)cc2)nc1C`: the activation is 5.15% (inactive).

With `Cc1ccc(C(=O)N2CCN(C(=O)N3CCOCC3)CC2)cc1`, the activation was -5.88% (inactive).

For the compound `COc1ccc2[nH]c3ccc(OC)cc3c2c1`, the activation is 64.7% (active).

Take `CC1CCCCC1NC(=O)CN1CCC(O)(c2ccc3c(c2)OCO3)CC1` (stereo unspecified): the activation was 3.89% (inactive).

For the compound `O=C(CCn1ccc([N+](=O)[O-])n1)Nc1nccs1`, the activation was 7.17% (inactive).

For the compound `COc1cccc2cc(S(=O)(=O)c3ccc(C)cc3)/c(=N/NS(=O)(=O)c3ccc(C)cc3)oc12`, the activation was 2.71% (inactive).

For `C[C@@H]1NC(=O)c2cc([N+](=O)[O-])cc(F)c2NCCC[C@@H](C(N)=O)NC(=O)[C@H](CC(N)=O)NC1=O`, the activation was 3.2% (inactive).

As to `Cc1cc(NC(=O)COC(=O)COc2ccc(Cl)cc2C)c([N+](=O)[O-])cc1C`, the activation is -0.92% (inactive).

In the case of `Cc1ccc(N(CC(=O)Nc2cccc(N(C)S(C)(=O)=O)c2)S(C)(=O)=O)cc1`, the activation was 25.3% (inactive).

On to `Cc1ccccc1-n1nnc2c(=O)oc3ccccc3c21`, for which the activation is 65.8% (active).

Consider `COC(=O)c1cc(S(=O)(=O)N2CCC(C(N)=O)CC2)oc1C`, for which the activation was -1.47% (inactive).

As for `COc1ccccc1NC(=O)/C=C/C(=O)O`, the activation is -17.3% (inactive).

Take `NC(=O)C1(N2CCCCC2)CCN(C(=O)c2ccc(C#Cc3ccccc3)o2)CC1`: the activation was 62.8% (active).

As for `CC(=O)c1cccc(NC(=O)Nc2ccc(C)cc2)c1`, the activation is -1.32% (inactive).

With `O=C(c1cc(-c2ccc(O)cc2)on1)N1CCCc2ccccc21`, the activation is -13.9% (inactive).

On to `C/C(=N\NC(=O)NC1CCCCC1)c1ccc(OC(F)F)cc1OC(F)F`, for which the activation is -17% (inactive).

As to `COc1ccccc1OCCNC(=O)c1cc([N+](=O)[O-])cc([N+](=O)[O-])c1`, the activation was 1.67% (inactive).

Take `CCn1c2ccccc2c2cc(NC(=O)CNC)ccc21`: the activation is -3.25% (inactive).

`O=C(O)C1CCN(c2ccc([N+](=O)[O-])cc2[N+](=O)[O-])CC1`: the activation was -10.1% (inactive).

With `CCOC(=O)C1CCN(C(=O)Nc2ccc(C)c(Cl)c2)CC1`, the activation is 2.62% (inactive).

Consider `COc1ccc(CCn2ccc(O)c(Cc3ccc(Cl)cc3Cl)c2=O)cc1OC`, for which the activation was -7.77% (inactive).

As to `CCOC(=O)c1cccc(NC(=O)CN(c2ccc(C)cc2)S(=O)(=O)c2c(C)noc2C)c1`, the activation is 18.8% (inactive).

For `Cc1cc(C)c(NC(=O)C[N+](C)(C)CC(O)COc2cccc3ccccc23)c(C)c1` (stereo unspecified), the activation is 86.4% (active).

As for `NC(=O)C1(N2CCCCC2)CCN(C(=S)Nc2ccc(Cl)cc2)CC1`, the activation is -0.45% (inactive).

Regarding `CCc1ccc2nc(Nc3ncc(C(C)=O)c(C)n3)nc(C)c2c1`, the activation is 9.28% (inactive).

As to `CCOc1ccc(NC(=O)CCC(=O)N/N=C/c2ccc([N+](=O)[O-])s2)cc1`, the activation was 19.1% (inactive).

In the case of `O=C(/C=C/c1cnc2ccccc2n1)NC1CCCCCC1`, the activation is -3.45% (inactive).

As to `CCCCN1C(=S)NC[C@@H]1C(C)CC` (stereo partly specified), the activation is -11.4% (inactive).

As to `Cc1cccc(C)c1Nc1c(-c2ccccc2O)nc2ncccn12`, the activation was 80.8% (active).

`COc1ccc(C(=O)C2CCCN(Cc3ccc4nonc4c3)C2)c(C)c1` (stereo unspecified): the activation was -11.8% (inactive).

Take `C=CCNC(=O)/C=C/c1ccc(C(C)C)cc1`: the activation is 9.4% (inactive).

Regarding `COc1cccc(CNC(=O)CCC2CCCN(Cc3ccc(OC(F)F)cc3)C2)c1` (stereo unspecified), the activation is 4.57% (inactive).

In the case of `Cc1cc(/C=C2/SC(=O)N(CC(=O)N3CCCC3)C2=O)ccc1N1CCOCC1`, the activation was 15.8% (inactive).

Consider `CCN(CC)CC(=O)c1c[nH]c2ccc(OC)cc12`, for which the activation was -5.01% (inactive).

Regarding `CC(=O)c1ccc(NC(=O)C2CC(=O)Nc3nc4ccccc4n32)cc1` (stereo unspecified), the activation was 46.6% (active).

Take `CCOC(=O)C1(CC2CCCCO2)CCN(Cc2nc(-c3cccs3)oc2C)CC1` (stereo unspecified): the activation was 1.86% (inactive).

Take `COc1cc(N2C(=O)CC3(CCCC3)CC2=O)cc(OC)c1OC`: the activation was -14.9% (inactive).

`COc1cccc2sc(N(CCCN(C)C)C(=O)C(c3ccccc3)c3ccccc3)nc12`: the activation is 103% (active).

For `NC(=O)CC[C@@H]1NC(=O)[C@H](CO)NC(=O)c2cc([N+](=O)[O-])cc(I)c2NCC[C@@H](C(N)=O)NC1=O`, the activation was -22.3% (inactive).

Regarding `CC(NS(=O)(=O)c1ccccc1)c1n[nH]c(=S)n1-c1ccccc1` (stereo unspecified), the activation is 30% (inactive).

Consider `CC(C)(O)C#Cc1ccc(C(=O)N2CCC(C(N)=O)(N3CCCCC3)CC2)cc1`, for which the activation is 4.73% (inactive).

Take `CC(=O)O[C@]1(C(C)=O)CC[C@H]2[C@@H]3C=C(C)C4=CC(=O)CC[C@]4(C)[C@H]3CC[C@@]21C`: the activation is -14.5% (inactive) and 5.59% (inactive).

In the case of `CN(c1ccccc1)S(=O)(=O)c1cccc(NC(=O)Cc2c(F)cccc2Cl)c1`, the activation was -12% (inactive).

Consider `O=C(CC1SCCNC1=O)Nc1ccc(Cl)c(Cl)c1` (stereo unspecified), for which the activation is 8.97% (inactive).

As to `CCCc1nc2oc3c(=O)[nH]cnc3c2c2c1COC(C)(C)C2`, the activation was 8.17% (inactive).

These data come from PubChem BioAssay AID1304 (The Scripps Research Institute Molecular Screening Center, 2008).
